PAFAH1B2 inh = PAFAH1B2 (human) inhibition. inhibition, % at 3.39 µM. recombinant PAFAH1B2, FP-rhodamine activity probe, fluorescence polarization. AID 492953. 340,000 compounds, 1.2% hits. P68402;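 active means inhibition above the mean of all tested compounds plus 3 SD, cut at about 24% in these data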
Target sequence (P68402 whole entry, looked up): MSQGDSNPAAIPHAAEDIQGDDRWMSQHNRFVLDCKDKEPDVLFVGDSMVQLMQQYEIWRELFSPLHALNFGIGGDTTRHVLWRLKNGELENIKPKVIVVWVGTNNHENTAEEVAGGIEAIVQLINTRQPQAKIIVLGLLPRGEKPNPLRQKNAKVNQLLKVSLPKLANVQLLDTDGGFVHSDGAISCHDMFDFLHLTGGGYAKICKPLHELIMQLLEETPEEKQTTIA
PAFAH2 inh = PAFAH2 (human) inhibition; inhibition, % at 3.39 µM; AID 492956; Q99487; recombinant PAFAH2, FP-rhodamine activity probe, fluorescence polarization; 340,000 compounds, 0.99% hits;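 active means inhibition above the mean over all tested compounds plus 3 SD, cut at about 30% in these data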;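 further: inhibitors block probe labeling of enzyme so polarization drops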
pPAFAH inh = pPAFAH (human) enzyme inhibition. inhibition, % at 3.39 µM. recombinant pPAFAH, FP-rhodamine probe fluorescence polarization. Q13093. 330,000 compounds, 1.5% hits;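 active means inhibition above the mean inhibition across the screen plus 3 SD, cut at about 25% in these data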;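 further: inhibitors block binding of the rhodamine activity-based probe so polarization drops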
PP5 primary = PP5 (human) phosphatase inhibition | purified PP5c, OMFP substrate fluorescence | inhibition, % at 6.7 µM | 320,000 compounds, 0.18% hits | AID 1987;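 active means inhibition above the campaign's mean inhibition across all tested compounds plus 3 SD, cut at about 9.5% in these data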
PP1 counter = PP1-alpha (human) inhibition in PP5 counter-screen | P62136 | purified PP1alpha, OMFP fluorescence | inhibition, % at 6.7 µM | 320,000 compounds, 0.9% hits | AID 2235;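 active means inhibition above the mean inhibition of all tested compounds plus 3 SD, computed separately for each screening campaign, cut at about 15% in these data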
Target sequence (P62136 whole entry, looked up): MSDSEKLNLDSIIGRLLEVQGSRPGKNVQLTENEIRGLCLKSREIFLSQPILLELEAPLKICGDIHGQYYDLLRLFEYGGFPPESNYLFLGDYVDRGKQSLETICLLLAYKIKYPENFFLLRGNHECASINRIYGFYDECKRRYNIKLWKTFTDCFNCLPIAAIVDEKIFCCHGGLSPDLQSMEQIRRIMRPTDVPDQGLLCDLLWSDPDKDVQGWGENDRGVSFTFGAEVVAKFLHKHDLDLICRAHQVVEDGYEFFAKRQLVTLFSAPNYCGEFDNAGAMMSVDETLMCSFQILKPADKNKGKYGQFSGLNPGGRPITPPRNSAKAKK
PAFAH1B3 inh = inhibitors of human PAFAH1B3; recombinant PAFAH1B3, FP-rhodamine probe, fluorescence polarization; AID 492972; inhibition, % at 3.39 µM; Q15102; 340,000 compounds, 0.28% hits;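 active means inhibition above the screen-wide average of all tested compounds plus 3 SD, cut at about 25% in these data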
PAFAH2 FP conf = PAFAH2 (human) inhibition, confirmed; shares compounds with PAFAH2 inh; recombinant PAFAH2, FP-rhodamine activity probe, fluorescence polarization; inhibition, % at 3.39 µM; 2,300 compounds, 65% hits;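 active means mean inhibition over three repeats above a set limit taken from the earlier primary screen, cut at about 30% in these data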;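 further: inhibitor blocks binding of rhodamine activity probe so polarization falls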
A number is an active result; 0 = inactive; - = no result shown. A selection: hits, their analogues and other compounds. The true share with any hit is near 3.4%.

SMILES	PAFAH1B2 inh	PAFAH2 inh	pPAFAH inh	PP5 primary	PP1 counter	PAFAH1B3 inh	PAFAH2 FP conf
N#CC1(NC(=O)COC(=O)c2ccccc2SCC(=O)N2CCCC2)CCCCC1	0	80.6	0	0	0	0	80.4
COc1cc(/C=C/C(=O)OCC(=O)NCc2cccs2)ccc1OC(F)F	0	32.9	0	0	0	0	51.0
Cc1ccc(C(=O)O/N=C/c2ccc3c(c2)OCO3)cc1	0	48	0	0	0	0	51
O=c1[nH][nH]c(=O)c(Cl)c1Cl	0	0	-	-	-	0	-
CCCNC(=O)c1ccc(N2CCC3(CC2)CC(c2ccccc2)=NO3)c(NC(=O)c2ccc(Br)cc2)c1	0	0	0	0	0	0	-
COc1cccc(/C=C/C(=O)OCC(=O)Nc2cccc(S(=O)(=O)N3CCOCC3)c2)c1OC	0	59.2	0	0	0	0	57.8
CCOC(=O)c1c(C)oc2cc(Br)c(O)c(Br)c12	0	42.7	0	0	0	0	31.3
c1ccc(-c2nc(N3CCOCC3)c3ccccc3n2)nc1	0	0	0	0	0	0	-
COc1ccc(N2C3=C(CC4=C2CC(C)(C)CC4=O)C(=O)CC(C)(C)C3)cc1	0	0	0	0	0	0	-
COc1ccc(OC)c2[nH]c(=O)c(CCNC(=O)Cc3cccs3)cc12	0	0	0	0	0	0	-
O=C(COC(=O)c1ccco1)NC1CCCc2ccccc21 (stereo unspecified)	0	39.3	0	-	-	0	0
CCCNC(=O)COC(=O)/C=C/c1ccco1	0	36	0	0	0	0	0
O=C(COC(=O)/C=C/c1ccccc1Cl)NCc1ccccc1	0	0	0	0	0	0	-
COc1cc2cccc(OC)c(=O)c2c(OC)c1OC	0	0	0	0	0	0	-
COC(=O)c1ccc(S(=O)(=O)NC(C)(C)C)n1C	0	0	0	0	0	0	-
CC(C)NS(=O)(=O)c1ccc(OCC(=O)N2CCN(c3ccccc3)CC2)cc1	0	0	0	0	0	0	-
O=C(COC(=O)/C=C/c1ccccc1)NCc1ccc(Cl)cc1	0	34	0	0	0	0	34
O=C(CCc1[nH]c2ccccc2c1Sc1ccccc1)NCCO	0	37.0	0	0	0	0	0
COc1ccc(CCNC(=O)COC(=O)/C=C/c2ccc(OC)cc2OC)cc1	0	71.5	0	-	-	0	58.2
Cc1ccc(NC(=O)COC(=O)/C=C/c2c(C)nn(-c3ccc(F)cc3)c2Cl)cc1F	0	72.3	0	0	0	0	57.3
COc1ccc(NC(=O)N/C=C/c2ccco2)cc1	0	0	0	0	0	0	-
COc1cc(C(=O)OCC(=O)N2CCCCCC2)c([N+](=O)[O-])cc1OC	0	35	0	-	-	0	0
Cn1ccc(C(=O)OCC(=O)Nc2cccc(Cl)c2)n1	0	83.2	0	0	0	0	78.1
O=C(COC(=O)C1CC1)Nc1ncc(Cl)cc1Cl	0	30.1	0	0	0	0	0
C[C@@H]1C(=O)O[C@H](C)[C@H]1C[C@@H](O)[C@](C)(O)C1CC[C@@]2(O)C3=CC(=O)[C@@H]4C[C@@H](O)[C@@H](O)C[C@]4(C)C3CC[C@]12C (stereo partly specified)	0	0	0	-	-	0	-
SMILES	PAFAH1B2 inh	PAFAH2 inh	pPAFAH inh	PP5 primary	PP1 counter	PAFAH1B3 inh	PAFAH2 FP conf
CC1CCCCN1C(=O)/C(=C\c1ccccc1)c1ccccc1 (stereo unspecified)	0	38.0	0	0	0	0	0
CC1(C)Cc2c(C#N)c(N)sc(=S)c2CS1	0	0	0	0	0	0	-
Cc1ccc(C)c(SCC(=O)NNC(=O)c2csc(N3CCOCC3)n2)c1	0	30.3	0	0	0	0	31.0
Cc1cc(C)c(C)c(C(=O)C(=O)c2ccccc2)c1	0	0	-	-	-	0	-
Cc1ccc(C(=O)OCC(=O)c2ccccc2)cc1	0	37	0	0	0	0	0
N#Cc1c(N)n(-c2ccc(O)cc2)c2nc3ccccc3nc12	0	0	0	0	0	0	-
O=C(c1ccc2c(=O)n(Cc3ccc4c(c3)OCO4)c(=S)[nH]c2c1)N1CCCCC1	0	0	0	0	0	0	-
CC(=O)NS(=O)(=O)c1ccc(NC(=O)COc2ccc(C(=O)c3ccccc3)cc2)cc1	0	0	0	0	0	0	-
CCOC(=O)C1CCCN(C(=O)CCc2nc3sc4c(c3c(=O)[nH]2)CCCC4)C1 (stereo unspecified)	0	0	0	0	0	0	-
COc1ccc(CCC(=O)Nc2ncc(C)s2)cc1	0	0	0	0	0	0	-
O=C1NC(=S)S/C1=C\C=C\c1ccc([N+](=O)[O-])o1	0	43	-	-	-	0	0
COc1cccc(NC(=O)COC(=O)c2cc(S(=O)(=O)N3CCOCC3)ccc2C)c1	0	35.1	0	0	0	0	0
O=C(CSc1ccccc1C(=O)O)NC1CCCCCC1	0	0	0	0	0	0	-
CC(C)(C)c1ccc(C(CC(=O)O)NC(=O)Cc2ccccc2)cc1 (stereo unspecified)	0	0	0	0	0	0	-
COc1ccc(/C(C)=N/Nc2ccc(C(=O)O)cc2)c(OC)c1	0	0	0	0	0	0	-
O=C(Cc1cccc2ccccc12)N/N=C/c1ccc(O)c([N+](=O)[O-])c1	0	0	0	0	0	0	-
COc1cc(C(=O)OCC(=O)NC2CCCCCC2)ccc1OCC(C)C	0	88	0	0	0	0	83
O=C(COC(=O)/C=C/c1ccc(F)cc1)NCc1ccco1	0	47.0	0	0	0	0	0
O=C(COC(=O)/C=C/c1ccccc1[N+](=O)[O-])NCC(F)(F)F	0	29.9	0	0	0	0	0
CC(=O)N(C)c1nc(N)n(-c2ccccc2)n1	0	0	0	0	0	0	-
O=C(Cn1cc[n+](CC(=O)c2ccccc2)c1)c1ccccc1	0	0	0	0	0	0	-
CC/C(=N/OC(=O)c1cccc(C)c1)C(=O)c1cccs1	0	37	0	0	0	0	0
O=C(CC1NC2CCCCC2NC1=O)Nc1cccc(C(F)(F)F)c1 (stereo unspecified)	0	35.7	0	0	0	0	0
O=C(/C=C/c1ccco1)NCC1CCCO1 (stereo unspecified)	0	0	0	0	0	0	-
COc1ccccc1CNC(=O)COC(=O)c1ccc(NC(N)=O)cc1	0	56.0	0	0	0	0	51.6
O=C(c1ccc(COc2ccc(Cl)cc2Cl)o1)N1CCCC1	0	30	-	-	-	0	0
COC(=O)[C@@H](Cc1c[nH]c2ccccc12)NCc1cccc(B(O)O)c1	0	0	-	-	-	0	-
CC(C)=CC(=O)OCC(=O)Nc1cc([N+](=O)[O-])ccc1F	0	62.0	0	0	0	0	68.1
NCC(=O)Nc1ccc(Br)cc1	0	0	0	0	0	0	-
